# Source: PubChem BioAssay AID1159580 (chemical genetic matrix, 2015)
# About 2,000 (36%) of roughly 5,500 compounds were called active. Not shown: some 18% with an inconclusive outcome. The list shows a part of the results. Values without a mark were called inactive. No stated cut-off is given here; in the data, active means normalized growth mostly below about 0.91 (no sharp cut-off); inconclusive means no clear call, values can overlap the other calls; inactive means mostly above about 0.92.
# Assay: chemical genetic growth profiling, strain panel (AID 1159580);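 further: tested at 20 µM; growth read once vehicle control cultures reached saturation at 30 °C; 1 = growth at the plate median or of vehicle wells; lower values mean less growth of the strain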
# Settings: growth OD
smiles,measurement,setting,value
COc1ccc(C(=O)c2ccccc2O)c(O)c1,normalized growth,"S. cerevisiae deletion strains, locus YJR066W, strain TOR1, active compounds read low",0.901
same,normalized growth,"S. cerevisiae deletion strains, locus YKL009W, strain mrt4, active compounds read low",0.895
same,normalized growth,"S. cerevisiae deletion strains, locus YKL068W, active compounds read low",0.944
same,normalized growth,"S. cerevisiae deletion strains, locus YKL085W, strain MDH1 (second series), active compounds read low",0.905 (active)
same,normalized growth,"S. cerevisiae deletion strains, locus YKL085W, strain MDH1, active compounds read low",0.905 (active)
same,normalized growth,"S. cerevisiae deletion strains, locus YKL160W, strain elf1, active compounds read low",0.896 (active)
same,normalized growth,"S. cerevisiae deletion strains, locus YKL190W, strain CNB1, active compounds read low",0.963
same,normalized growth,"S. cerevisiae deletion strains, locus YKR001C, strain vps1, active compounds read low",0.71 (active)
same,normalized growth,"S. cerevisiae deletion strains, locus YKR026C, strain gcn3, active compounds read low",0.894 (active)
same,normalized growth,"S. cerevisiae deletion strains, locus YKR091W, strain srl3, active compounds read low",0.901 (active)
same,normalized growth,"S. cerevisiae deletion strains, locus YLL001W, strain dnm1, active compounds read low",0.92
same,normalized growth,"S. cerevisiae deletion strains, locus YLL026W, active compounds read low",0.88 (active)
same,normalized growth,"S. cerevisiae deletion strains, locus YLL041C, strain sdh2, active compounds read low",0.885 (active)
same,normalized growth,"S. cerevisiae deletion strains, locus YLR027C, strain aat2, active compounds read low",0.875 (active)
same,normalized growth,"S. cerevisiae deletion strains, locus YLR039C, strain RIC1, active compounds read low",0.63 (active)
same,normalized growth,"S. cerevisiae deletion strains, locus YLR058C, strain SHM2, active compounds read low",0.919
same,normalized growth,"S. cerevisiae deletion strains, locus YLR102C, strain apc9, active compounds read low",0.948
same,normalized growth,"S. cerevisiae deletion strains, locus YLR113W, strain HOG1, active compounds read low",0.907
same,normalized growth,"S. cerevisiae deletion strains, locus YLR221C, strain rsa3, active compounds read low",0.891 (active)
same,normalized growth,"S. cerevisiae deletion strains, locus YLR258W, strain gsy2, active compounds read low",0.869 (active)
same,normalized growth,"S. cerevisiae deletion strains, locus YLR262C, strain YPT6 (second series), active compounds read low",0.46 (active)
same,normalized growth,"S. cerevisiae deletion strains, locus YLR262C, strain YPT6, active compounds read low",0.562 (active)
same,normalized growth,"S. cerevisiae deletion strains, locus YLR268W, strain sec22, active compounds read low",0.938
same,normalized growth,"S. cerevisiae deletion strains, locus YLR320W, strain mms22, active compounds read low",0.717 (active)
same,normalized growth,"S. cerevisiae deletion strains, locus YLR330W, strain CHS5, active compounds read low",0.923
same,normalized growth,"S. cerevisiae deletion strains, locus YLR342W, strain FKS1 (second series), active compounds read low",0.838
same,normalized growth,"S. cerevisiae deletion strains, locus YLR342W, strain FKS1, active compounds read low",0.872 (active)
same,normalized growth,"S. cerevisiae deletion strains, locus YLR357W, strain rsc2, active compounds read low",0.986
same,normalized growth,"S. cerevisiae deletion strains, locus YLR370C, strain arc18, active compounds read low",0.841 (active)
same,normalized growth,"S. cerevisiae deletion strains, locus YLR371W, strain rom2, active compounds read low",0.91
same,normalized growth,"S. cerevisiae deletion strains, locus YLR384C, strain iki3, active compounds read low",0.89 (active)
same,normalized growth,"S. cerevisiae deletion strains, locus YLR418C, strain cdc73, active compounds read low",0.821 (active)
same,normalized growth,"S. cerevisiae deletion strains, locus YML016C, strain PPZ1, active compounds read low",0.93
same,normalized growth,"S. cerevisiae deletion strains, locus YML032C, strain rad52, active compounds read low",0.923
same,normalized growth,"S. cerevisiae deletion strains, locus YML120C, strain ndi1, active compounds read low",0.878 (active)
same,normalized growth,"S. cerevisiae deletion strains, locus YML124C, strain tub3, active compounds read low",0.925 (active)
same,normalized growth,"S. cerevisiae deletion strains, locus YMR058W, strain fet3, active compounds read low",0.824 (active)
same,normalized growth,"S. cerevisiae deletion strains, locus YMR078C, strain ctf18, active compounds read low",0.913
same,normalized growth,"S. cerevisiae deletion strains, locus YMR125W, strain sto1, active compounds read low",0.915
same,normalized growth,"S. cerevisiae deletion strains, locus YMR129W, active compounds read low",0.888 (active)
same,normalized growth,"S. cerevisiae deletion strains, locus YMR205C, strain PFK2, active compounds read low",0.803 (active)
same,normalized growth,"S. cerevisiae deletion strains, locus YMR223W, strain ubp8, active compounds read low",0.873 (active)
same,normalized growth,"S. cerevisiae deletion strains, locus YMR231W, strain pep5, active compounds read low",0.895 (active)
same,normalized growth,"S. cerevisiae deletion strains, locus YMR263W, strain SAP30, active compounds read low",0.903
same,normalized growth,"S. cerevisiae deletion strains, locus YMR307W, strain GAS1, active compounds read low",0.852
same,normalized growth,"S. cerevisiae deletion strains, locus YNL067W, strain RPL9B, active compounds read low",0.892
same,normalized growth,"S. cerevisiae deletion strains, locus YNL071W, strain lat1, active compounds read low",0.75 (active)
same,normalized growth,"S. cerevisiae deletion strains, locus YNL128W, strain TEP1, active compounds read low",0.948
same,normalized growth,"S. cerevisiae deletion strains, locus YNL183C, strain NPR1, active compounds read low",0.908
same,normalized growth,"S. cerevisiae deletion strains, locus YNL209W, strain ssb2, active compounds read low",0.913 (active)
same,normalized growth,"S. cerevisiae deletion strains, locus YNL233W, strain BNI4, active compounds read low",0.869 (active)
same,normalized growth,"S. cerevisiae deletion strains, locus YNL248C, strain rpa49, active compounds read low",0.858 (active)
same,normalized growth,"S. cerevisiae deletion strains, locus YNL250W, strain rad50, active compounds read low",0.951
same,normalized growth,"S. cerevisiae deletion strains, locus YNL271C, strain bni1, active compounds read low",0.91 (active)
same,normalized growth,"S. cerevisiae deletion strains, locus YNL298W, strain CLA4, active compounds read low",0.899 (active)
same,normalized growth,"S. cerevisiae deletion strains, locus YNL307C, strain MCK1, active compounds read low",0.874 (active)
same,normalized growth,"S. cerevisiae deletion strains, locus YNL322C, strain KRE1 (second series), active compounds read low",0.888 (active)
same,normalized growth,"S. cerevisiae deletion strains, locus YNL322C, strain KRE1, active compounds read low",0.983
same,normalized growth,"S. cerevisiae deletion strains, locus YNR049C, strain mso1, active compounds read low",0.889 (active)
same,normalized growth,"S. cerevisiae deletion strains, locus YNR052C, strain pop2, active compounds read low",0.96
same,normalized growth,"S. cerevisiae deletion strains, locus YOL006C, strain TOP1, active compounds read low",0.564
same,normalized growth,"S. cerevisiae deletion strains, locus YOL012C, strain htz1",1.21
same,normalized growth,"S. cerevisiae deletion strains, locus YOL147C, strain pex11, active compounds read low",0.924 (active)
same,normalized growth,"S. cerevisiae deletion strains, locus YOR001W, strain rrp6, active compounds read low",0.794 (active)
same,normalized growth,"S. cerevisiae deletion strains, locus YOR061W, strain CKA2, active compounds read low",0.945
same,normalized growth,"S. cerevisiae deletion strains, locus YOR069W, strain VPS5, active compounds read low",0.955
same,normalized growth,"S. cerevisiae deletion strains, locus YOR070C, strain gyp1, active compounds read low",0.913 (active)
same,normalized growth,"S. cerevisiae deletion strains, locus YOR080W, strain dia2, active compounds read low",0.919
same,normalized growth,"S. cerevisiae deletion strains, locus YOR083W, strain WHI5, active compounds read low",0.884 (active)
same,normalized growth,"S. cerevisiae deletion strains, locus YOR106W, strain vam3, active compounds read low",0.866 (active)
same,normalized growth,"S. cerevisiae deletion strains, locus YOR136W, strain idh2, active compounds read low",0.961
same,normalized growth,"S. cerevisiae deletion strains, locus YOR144C, strain elg1, active compounds read low",0.938
same,normalized growth,"S. cerevisiae deletion strains, locus YOR184W, strain ser1, active compounds read low",0.754 (active)
same,normalized growth,"S. cerevisiae deletion strains, locus YOR231W, strain MKK1, active compounds read low",0.958
same,normalized growth,"S. cerevisiae deletion strains, locus YOR265W, strain rbl2, active compounds read low",0.891 (active)
same,normalized growth,"S. cerevisiae deletion strains, locus YOR270C, strain vph1, active compounds read low",0.469 (active)
same,normalized growth,"S. cerevisiae deletion strains, locus YOR290C, strain snf2, active compounds read low",0.803 (active)
same,normalized growth,"S. cerevisiae deletion strains, locus YOR316C, strain cot1, active compounds read low",0.936
same,normalized growth,"S. cerevisiae deletion strains, locus YPL051W, strain arl3, active compounds read low",0.729 (active)
same,normalized growth,"S. cerevisiae deletion strains, locus YPL055C, strain LGE1, active compounds read low",0.9
same,normalized growth,"S. cerevisiae deletion strains, locus YPL078C, strain atp4, active compounds read low",0.79 (active)
same,normalized growth,"S. cerevisiae deletion strains, locus YPL106C, strain sse1, active compounds read low",0.935
same,normalized growth,"S. cerevisiae deletion strains, locus YPL240C, strain hsp82, active compounds read low",0.901 (active)
same,normalized growth,"S. cerevisiae deletion strains, locus YPL241C, strain CIN2, active compounds read low",0.972
same,normalized growth,"S. cerevisiae deletion strains, locus YPL256C, strain CLN2, active compounds read low",0.918
same,normalized growth,"S. cerevisiae deletion strains, locus YPR119W, strain clb2, active compounds read low",0.931
same,normalized growth,"S. cerevisiae deletion strains, locus YPR141C, strain kar3, active compounds read low",0.905 (active)
same,normalized growth,"S. cerevisiae deletion strains, locus YPR163C, strain tif3, active compounds read low",0.968
same,normalized growth,"S. cerevisiae deletion strains, locus YPR167C, strain met16, active compounds read low",0.925
same,normalized growth,"S. cerevisiae deletion strains, strain wtn01, active compounds read low",0.891 (active)
same,normalized growth,"S. cerevisiae strains, strain wild type, active compounds read low",0.951
